PubChem BioAssay (NCATS)
Results filed as inconclusive are left out. Unmarked numbers belong to inactive results. Calls follow the shape of the dose curve; as a rule, active = well fitted inhibition curve with a large enough effect; inconclusive = small, poorly fitted or top-dose-only effect; inactive = no such curve, though single readings can be large or run the other way.

assay: qHTS assay for measurement of the activity of small molecule inhibitors on Zika virus induced Caspase-3 activity in human iPSC derived neural progenitor cells (hNPCs) (AID 1224857); settings: hNPCs ZIKV-induced caspase-3/7, Caspase-Glo luminescence, 6 h; series mostly up to 45.7 µM; activity change, negative = inhibition: at the top concentration; also: % of control where 0% means no effect; nearly all actives have a fitted effect of over 65% in size
Source text: National Center for Advancing Translational Sciences [NCATS]
Johns Hopkins University School of Medicine
Increase in the Caspase-3 activity indicates an activation of apoptosis cell death pathway caused by Zika virus infection in certain types of neuronal cells including human neural progenitor cells (hNPCs), astrocytes, and astrocytoma cell line (SNB-19). This cell-based caspase-3 activity assay measures the increased caspase-3 activity in the human iPSC derived neural progenitor cells (hNPCs) after a 6-hour Zika virus infection with a luminescence readout. A decrease in the luminescence signal in this assay by small molecule treatment indicates an inhibitory effect of that small molecule on the Zika virus induced caspase-3 activity that may correlate with its effect on reduction of Zika virus caused cell death.
The medium for hNPCs consists of DMEM/F12, N2 supplement (ThermoFisher, Cat.# 17502048), NEAA (ThermoFisher, Cat. # 11140050), 2 ug/ml heparin, 2 uM cyclopamine, and B27 (ThermoFisher, Cat. # 17504044). A Caspase-Glo 3/7 assay kit (catalog number G8092; Promega, Madison, WI) was used to detect caspase-3 activity induced by Zika virus infection in human cells. The reagent mixture was reconstituted as described in the protocol from the manufacturer. Polystyrene tissue culture treated and PDL coated white plates were obtained from Greiner Bio-One (Monroe, NC). Cells were seeded in 384- or 1536-well assay plates and cultured at 37 C with 5% CO2 for 16 to 20 hours. The typical cell seeding density in the 1536-well plate assay is 350 cells/well in 3 ul medium for hNPCs in tissue culture treated plates. Compounds were added to cells and incubated for one hour before addition of ZIKV solution to cells (2 FFU/cell). After incubation at 37 C with 5% CO2 for 6 hours, the reagent mixture of Caspase-Glo 3/7 assay kit was added to each well, followed by incubation at room temperature for 30 minutes. The luminescence intensity of the assay plates was measured using a ViewLux plate reader (PerkinElmer). Data were normalized by using the cell-containing wells without ZIKV as a negative control (0% induction of caspase 3/7 activity) and wells containing ZIKV infected cells (Caspase-3 activity induced) as a positive control (100% induction of caspase 3 activity). The percentage inhibitions of the increased Caspase-3 activity by small molecule inhibitors were then calculated.

**Q.** Which “activity change, negative = inhibition” value does the source give for `CN1CCN(c2cccc(Nc3nc4c(-c5ccc(S(C)(=O)=O)cc5)cccn4n3)c2)CC1` here?
**A.** The value was 5.92%.

**Q.** Which “activity change, negative = inhibition” value does the source give for `COc1cc2c(cc1Cc1cccc(Cl)c1F)c(=O)c(C(=O)O)cn2[C@H](CO)C(C)C` here?
**A.** The value was 28.6%.

**Q.** For `CN1CCc2c(n(Cc3ccc(C(=O)NO)cc3)c3ccccc23)C1`, which “activity change, negative = inhibition” value is on record?
**A.** Its value is 27.4%.

**Q.** Which “activity change, negative = inhibition” value does the source give for `O=C1C(CCC(O)c2ccc(F)cc2)C(c2ccc(O)cc2)N1c1ccc(F)cc1` (stereo not given) here?
**A.** The value was 41.1%.

**Q.** For `O=S(=O)(NCCNCC=Cc1ccc(Br)cc1)c1cccc2cnccc12`, which “activity change, negative = inhibition” value is on record?
**A.** The value was 67.8%.

**Q.** With `CC=C(C(=CC)c1ccc(O)cc1)c1ccc(O)cc1` as the compound, how does the “activity change, negative = inhibition” value read?
**A.** The value was -2.07%.

**Q.** For `CCNC(=O)CCCC=CC[C@@H]1[C@H](C=CC(O)CCc2ccccc2)[C@@H](O)C[C@@H]1O` (stereo not given in full), which “activity change, negative = inhibition” value is on record?
**A.** The value was 31.7%.

**Q.** With `Cn1cnc(-c2cc3nccc(Oc4ccc(NC(=S)NC(=O)Cc5ccccc5)cc4F)c3s2)c1` as the compound, how does the “activity change, negative = inhibition” value read?
**A.** Its value is 2.58%.

**Q.** For `CCC(=C(c1ccc(O)cc1)c1ccc(OCCNC)cc1)c1ccccc1`, which “activity change, negative = inhibition” value is on record?
**A.** The value was 179%.

**Q.** Which “activity change, negative = inhibition” value does the source give for `O=C(O)C1=CO[C@@H](O[C@@H]2O[C@H](CO)[C@H](O)[C@H](O)[C@H]2O)[C@@H]2C(CO)=CC[C@H]12` here?
**A.** Its value is 20.7%.

**Q.** For `OC(c1cc(C(F)(F)F)nc2c(C(F)(F)F)cccc12)C1CCCCN1` (stereo not given), which “activity change, negative = inhibition” value is on record?
**A.** The value was 75.2%.

**Q.** For `CC1=C(C(=O)Nc2cc3cn[nH]c3cc2F)C(c2ccc(C(F)(F)F)cc2)CC(=O)N1` (stereo not given), which “activity change, negative = inhibition” value is on record?
**A.** The value was 11.4%.

**Q.** Which “activity change, negative = inhibition” value does the source give for `Cc1cc(NC(=O)Nc2ccc(N(C)C)cc2)c2cc(F)cc(F)c2n1` here?
**A.** The value was -3.86%.

**Q.** For `CCCCN(CCCC)CC(O)c1cc(Cl)cc2c1-c1ccc(Cl)cc1C2=Cc1ccc(Cl)cc1` (stereo not given), which “activity change, negative = inhibition” value is on record?
**A.** Its value is 25.9%.

**Q.** For `CN(C)c1nc(Cc2ccc(NC(=O)c3ccc(C(F)(F)F)cc3)cc2)nc(N(C)C)c1CC(=O)O`, which “activity change, negative = inhibition” value is on record?
**A.** Its value is -3.04%.

**Q.** Which “activity change, negative = inhibition” value does the source give for `COc1cc2c(cc1OC)CC(=O)N(CCCN(C)C[C@H]1Cc3cc(OC)c(OC)cc31)CC2` here?
**A.** The value was -2.21%.

**Q.** Which “activity change, negative = inhibition” value does the source give for `Cc1cccc2c1CC[C@H](CN1CCC(c3c(Cl)cccc3Cl)CC1)C[C@@H]2O` here?
**A.** The value was 46.7%.

**Q.** Which “activity change, negative = inhibition” value does the source give for `CN[C@@H]1CN(c2ccc3c(=O)c(C(=O)O)cn(-c4nccs4)c3n2)C[C@@H]1OC` here?
**A.** Its value is 29.6% [at 20.5 µM].

**Q.** With `COc1ccc(-c2ccc3ncc4c(c3c2)n(-c2ccc(N3CCNCC3)c(C(F)(F)F)c2)c(=O)n4C)cn1` as the compound, how does the “activity change, negative = inhibition” value read?
**A.** The value was -15.2%.

**Q.** Which “activity change, negative = inhibition” value does the source give for `CN(C)CCN(Cc1ccc(Cl)cc1)c1ccccn1` here?
**A.** The value was 48.7%.

**Q.** For `CC(=O)N1CCN(c2ccc(OCc3nn(C)c(C)c3-c3cccc4c(CCCOc5cc(C)c(Cl)c(C)c5)c(C(=O)O)n(Cc5cccnc5)c34)cc2)CC1`, which “activity change, negative = inhibition” value is on record?
**A.** The value was 67.8%.

**Q.** For `CC(C)[C@H](O)C(=O)N[C@@H](C)C(=O)N[C@@H]1C(=O)N(C)CCc2ccccc21`, which “activity change, negative = inhibition” value is on record?
**A.** Its value is -10.8%.

**Q.** For `Cc1ccc2c(c1)C(=O)[C@]1(O)CCN(c3ccccc3)C1=N2`, which “activity change, negative = inhibition” value is on record?
**A.** Its value is -2.17%.

**Q.** For `Fc1ccc(C(c2ccc(F)cc2)N2CCN(CC=Cc3ccccc3)CC2)cc1`, which “activity change, negative = inhibition” value is on record?
**A.** Its value is 5.26%.

**Q.** With `Nc1ccn([C@@H]2O[C@H](CO)[C@@H](O)[C@H]2O)c(=O)n1` as the compound, how does the “activity change, negative = inhibition” value read?
**A.** The value was 7.85%.

**Q.** With `CN[C@H]1[C@@H](O[C@@H]2[C@H](O[C@@H]3[C@@H](O)[C@@H](O)[C@@H](N=C(N)N)[C@@H](O)[C@@H]3N=C(N)N)O[C@H](C)[C@@]2(O)C=O)O[C@@H](CO)[C@@H](O)[C@H]1O` as the compound, how does the “activity change, negative = inhibition” value read?
**A.** Its value is 33.7% [at 15.2 µM].

**Q.** With `O=C(Nc1cccc(Cl)c1)Nc1ncc(CCNc2ncnc3ccsc23)s1` as the compound, how does the “activity change, negative = inhibition” value read?
**A.** The value was -1.07%.

**Q.** For `CC1CCN(c2cc(N3CCN(C)CC3)ccc2NC(=O)c2cc(C#N)c[nH]2)CC1`, which “activity change, negative = inhibition” value is on record?
**A.** The value was 3.57%.

**Q.** For `CCC(=O)OCC(=O)[C@@]1(OC(=O)CC)[C@@H](C)C[C@@H]2[C@H]3CCC4=CC(=O)C=C[C@]4(C)[C@@]3(F)[C@@H](O)C[C@@]21C`, which “activity change, negative = inhibition” value is on record?
**A.** The value was 9.06%.

**Q.** For `COc1c(C)cnc(Cn2cnc3c(Cl)nc(N)nc32)c1C`, which “activity change, negative = inhibition” value is on record?
**A.** The value was 19%.

**Q.** For `Cc1ccc(NC(=O)c2ccc(CN3CCN(C)CC3)cc2)cc1Nc1nc(-c2cccnc2)cs1`, which “activity change, negative = inhibition” value is on record?
**A.** Its value is 20.3%.

**Q.** With `CCCCC(C=O)NC(=O)C(CC(C)C)NC(=O)OCc1ccccc1` (stereo not given) as the compound, how does the “activity change, negative = inhibition” value read?
**A.** Its value is -10.5%.

**Q.** With `CSc1cccc(Nc2ncc3cc(-c4c(Cl)cccc4Cl)c(=O)n(C)c3n2)c1` as the compound, how does the “activity change, negative = inhibition” value read?
**A.** The value was -0.192%.

**Q.** For `CC[C@H](CC#N)OC(=O)N[C@@H](C)c1cccc(NC(=O)Nc2ccc(-c3cnco3)c(OC)c2)c1`, which “activity change, negative = inhibition” value is on record?
**A.** Its value is -7.27%.

**Q.** With `C[C@@H](O)[C@H]1C(=O)N2C(C(=O)OCOC(=O)C(C)(C)C)=C(SC3CN(C4=NCCS4)C3)[C@H](C)[C@H]12` as the compound, how does the “activity change, negative = inhibition” value read?
**A.** The value was -11.3%.

**Q.** Which “activity change, negative = inhibition” value does the source give for `Cc1csc(-c2nnc(Nc3ccc(Oc4ncccc4-c4ccnc(N)n4)cc3)c3ccccc23)c1` here?
**A.** The value was 43.7%.

**Q.** With `CNC1CCC(N(Cc2cccc(-c3ccncc3)c2)C(=O)c2sc3ccccc3c2Cl)CC1` (stereo not given) as the compound, how does the “activity change, negative = inhibition” value read?
**A.** Its value is 73.4%.

**Q.** Which “activity change, negative = inhibition” value does the source give for `CCCCC(F)(F)[C@@]1(O)CC[C@H]2[C@H](CC(=O)[C@@H]2CCCCCCC(=O)O)O1` here?
**A.** Its value is -9.31%.

**Q.** For `CN(C)c1ccc(-c2nc3ncc(Cl)c(N4CCN(CC(=O)Nc5nccs5)CC4)c3[nH]2)cc1`, which “activity change, negative = inhibition” value is on record?
**A.** The value was -3.39%.

**Q.** Which “activity change, negative = inhibition” value does the source give for `CN(C)CCOc1ccc(-c2nc(-c3ccc4c(c3)CCC4=NO)c(-c3ccncc3)[nH]2)cc1` here?
**A.** Its value is 23.3%.
